According to PubChem BioAssay AID1159580 (chemical genetic matrix, 2015):
In all, about 5,500 compounds went through this assay and about 2,000 (36%) were called active. Another 18% or so got no clear call; they are omitted. This is one part of the list. A number with no mark means an inactive call. Rule as the data show it: active = normalized growth mostly below about 0.91 (no sharp cut-off); inconclusive = no clear call, values can overlap the other calls; inactive = mostly above about 0.92.

Test: chemical genetic growth profiling, strain panel (AID 1159580);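 also: tested at 20 µM; growth read once vehicle control cultures reached saturation at 30 °C; 1 = growth at the plate median or of vehicle wells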
Conditions: growth OD

SMILES: C=Cc1c2[nH]c(c1C)C=c1[nH]c(c(C)c1C=C)=CC1N=C(C=c3[nH]c(c(C)c3CCC(=O)O)=C2)C(CCC(=O)O)=C1C (configuration not stated)
- normalized growth (S. cerevisiae deletion strains, locus YJR075W, strain HOC1, stronger effect = lower value): 0.947
- normalized growth (S. cerevisiae deletion strains, locus YKL009W, strain mrt4, stronger effect = lower value): 0.791 (active)
- normalized growth (S. cerevisiae deletion strains, locus YKL068W, stronger effect = lower value): 1.06
- normalized growth (S. cerevisiae deletion strains, locus YKL085W, strain MDH1 (second series), stronger effect = lower value): 1.19 [resistant] (active)
- normalized growth (S. cerevisiae deletion strains, locus YKL085W, strain MDH1, stronger effect = lower value): 1.19 [resistant] (active)
- normalized growth (S. cerevisiae deletion strains, locus YKL160W, strain elf1, stronger effect = lower value): 0.963
- normalized growth (S. cerevisiae deletion strains, locus YKL190W, strain CNB1, stronger effect = lower value): 0.99
- normalized growth (S. cerevisiae deletion strains, locus YKR001C, strain vps1, stronger effect = lower value): 0.953
- normalized growth (S. cerevisiae deletion strains, locus YKR026C, strain gcn3, stronger effect = lower value): 1.06
- normalized growth (S. cerevisiae deletion strains, locus YKR091W, strain srl3, stronger effect = lower value): 1
- normalized growth (S. cerevisiae deletion strains, locus YLL001W, strain dnm1, stronger effect = lower value): 1.02
- normalized growth (S. cerevisiae deletion strains, locus YLL026W, stronger effect = lower value): 1.02
- normalized growth (S. cerevisiae deletion strains, locus YLL041C, strain sdh2, stronger effect = lower value): 1.02
- normalized growth (S. cerevisiae deletion strains, locus YLR027C, strain aat2, stronger effect = lower value): 1
- normalized growth (S. cerevisiae deletion strains, locus YLR039C, strain RIC1, stronger effect = lower value): 0.996
- normalized growth (S. cerevisiae deletion strains, locus YLR058C, strain SHM2, stronger effect = lower value): 0.976
- normalized growth (S. cerevisiae deletion strains, locus YLR102C, strain apc9, stronger effect = lower value): 0.992
- normalized growth (S. cerevisiae deletion strains, locus YLR113W, strain HOG1, stronger effect = lower value): 1.05
- normalized growth (S. cerevisiae deletion strains, locus YLR221C, strain rsa3, stronger effect = lower value): 0.975
- normalized growth (S. cerevisiae deletion strains, locus YLR258W, strain gsy2, stronger effect = lower value): 1.02
- normalized growth (S. cerevisiae deletion strains, locus YLR262C, strain YPT6 (second series), stronger effect = lower value): 1.07
- normalized growth (S. cerevisiae deletion strains, locus YLR262C, strain YPT6, stronger effect = lower value): 0.976
- normalized growth (S. cerevisiae deletion strains, locus YLR268W, strain sec22, stronger effect = lower value): 1.06
- normalized growth (S. cerevisiae deletion strains, locus YLR320W, strain mms22, stronger effect = lower value): 0.996
- normalized growth (S. cerevisiae deletion strains, locus YLR330W, strain CHS5, stronger effect = lower value): 0.99
- normalized growth (S. cerevisiae deletion strains, locus YLR342W, strain FKS1 (second series), stronger effect = lower value): 0.993
- normalized growth (S. cerevisiae deletion strains, locus YLR342W, strain FKS1, stronger effect = lower value): 1.03
- normalized growth (S. cerevisiae deletion strains, locus YLR357W, strain rsc2, stronger effect = lower value): 1.05
- normalized growth (S. cerevisiae deletion strains, locus YLR370C, strain arc18, stronger effect = lower value): 0.999
- normalized growth (S. cerevisiae deletion strains, locus YLR371W, strain rom2, stronger effect = lower value): 0.949
- normalized growth (S. cerevisiae deletion strains, locus YLR384C, strain iki3, stronger effect = lower value): 1.04
- normalized growth (S. cerevisiae deletion strains, locus YLR418C, strain cdc73, stronger effect = lower value): 0.885
- normalized growth (S. cerevisiae deletion strains, locus YML016C, strain PPZ1, stronger effect = lower value): 0.979
- normalized growth (S. cerevisiae deletion strains, locus YML032C, strain rad52, stronger effect = lower value): 1.01
- normalized growth (S. cerevisiae deletion strains, locus YML120C, strain ndi1, stronger effect = lower value): 1.01
- normalized growth (S. cerevisiae deletion strains, locus YML124C, strain tub3, stronger effect = lower value): 0.987
- normalized growth (S. cerevisiae deletion strains, locus YMR058W, strain fet3, stronger effect = lower value): 0.912
- normalized growth (S. cerevisiae deletion strains, locus YMR078C, strain ctf18, stronger effect = lower value): 0.993
- normalized growth (S. cerevisiae deletion strains, locus YMR125W, strain sto1, stronger effect = lower value): 1.06
- normalized growth (S. cerevisiae deletion strains, locus YMR129W, stronger effect = lower value): 1.06
- normalized growth (S. cerevisiae deletion strains, locus YMR205C, strain PFK2, stronger effect = lower value): 1.02
- normalized growth (S. cerevisiae deletion strains, locus YMR223W, strain ubp8, stronger effect = lower value): 0.972
- normalized growth (S. cerevisiae deletion strains, locus YMR231W, strain pep5, stronger effect = lower value): 1.02
- normalized growth (S. cerevisiae deletion strains, locus YMR263W, strain SAP30, stronger effect = lower value): 0.982
- normalized growth (S. cerevisiae deletion strains, locus YMR307W, strain GAS1, stronger effect = lower value): 0.909
- normalized growth (S. cerevisiae deletion strains, locus YNL067W, strain RPL9B, stronger effect = lower value): 1
- normalized growth (S. cerevisiae deletion strains, locus YNL071W, strain lat1, stronger effect = lower value): 0.881 (active)
- normalized growth (S. cerevisiae deletion strains, locus YNL128W, strain TEP1, stronger effect = lower value): 0.975
- normalized growth (S. cerevisiae deletion strains, locus YNL153C, strain GIM3, stronger effect = lower value): 1
- normalized growth (S. cerevisiae deletion strains, locus YNL183C, strain NPR1, stronger effect = lower value): 1.01
- normalized growth (S. cerevisiae deletion strains, locus YNL209W, strain ssb2, stronger effect = lower value): 1.02
- normalized growth (S. cerevisiae deletion strains, locus YNL233W, strain BNI4, stronger effect = lower value): 1.01
- normalized growth (S. cerevisiae deletion strains, locus YNL248C, strain rpa49, stronger effect = lower value): 0.987
- normalized growth (S. cerevisiae deletion strains, locus YNL250W, strain rad50, stronger effect = lower value): 1.02
- normalized growth (S. cerevisiae deletion strains, locus YNL271C, strain bni1, stronger effect = lower value): 1.02
- normalized growth (S. cerevisiae deletion strains, locus YNL298W, strain CLA4, stronger effect = lower value): 1
- normalized growth (S. cerevisiae deletion strains, locus YNL307C, strain MCK1, stronger effect = lower value): 0.966
- normalized growth (S. cerevisiae deletion strains, locus YNL322C, strain KRE1 (second series), stronger effect = lower value): 1.03
- normalized growth (S. cerevisiae deletion strains, locus YNL322C, strain KRE1, stronger effect = lower value): 0.989
- normalized growth (S. cerevisiae deletion strains, locus YNR049C, strain mso1, stronger effect = lower value): 1.01
- normalized growth (S. cerevisiae deletion strains, locus YNR052C, strain pop2, stronger effect = lower value): 1
- normalized growth (S. cerevisiae deletion strains, locus YOL006C, strain TOP1, stronger effect = lower value): 0.997
- normalized growth (S. cerevisiae deletion strains, locus YOL012C, strain htz1): 0.933
- normalized growth (S. cerevisiae deletion strains, locus YOL147C, strain pex11, stronger effect = lower value): 0.996
- normalized growth (S. cerevisiae deletion strains, locus YOR001W, strain rrp6, stronger effect = lower value): 1.03
- normalized growth (S. cerevisiae deletion strains, locus YOR061W, strain CKA2, stronger effect = lower value): 0.98
- normalized growth (S. cerevisiae deletion strains, locus YOR069W, strain VPS5, stronger effect = lower value): 0.95
- normalized growth (S. cerevisiae deletion strains, locus YOR070C, strain gyp1, stronger effect = lower value): 0.98
- normalized growth (S. cerevisiae deletion strains, locus YOR080W, strain dia2, stronger effect = lower value): 1.01
- normalized growth (S. cerevisiae deletion strains, locus YOR083W, strain WHI5, stronger effect = lower value): 0.951
- normalized growth (S. cerevisiae deletion strains, locus YOR106W, strain vam3, stronger effect = lower value): 0.951
- normalized growth (S. cerevisiae deletion strains, locus YOR136W, strain idh2, stronger effect = lower value): 0.982
- normalized growth (S. cerevisiae deletion strains, locus YOR144C, strain elg1, stronger effect = lower value): 0.996
- normalized growth (S. cerevisiae deletion strains, locus YOR184W, strain ser1, stronger effect = lower value): 0.964
- normalized growth (S. cerevisiae deletion strains, locus YOR231W, strain MKK1, stronger effect = lower value): 1.05
- normalized growth (S. cerevisiae deletion strains, locus YOR265W, strain rbl2, stronger effect = lower value): 1.01
- normalized growth (S. cerevisiae deletion strains, locus YOR270C, strain vph1, stronger effect = lower value): 0.874
- normalized growth (S. cerevisiae deletion strains, locus YOR290C, strain snf2, stronger effect = lower value): 0.997
- normalized growth (S. cerevisiae deletion strains, locus YOR316C, strain cot1, stronger effect = lower value): 0.99
- normalized growth (S. cerevisiae deletion strains, locus YPL051W, strain arl3, stronger effect = lower value): 0.949
- normalized growth (S. cerevisiae deletion strains, locus YPL055C, strain LGE1, stronger effect = lower value): 0.903
- normalized growth (S. cerevisiae deletion strains, locus YPL078C, strain atp4, stronger effect = lower value): 0.984
- normalized growth (S. cerevisiae deletion strains, locus YPL106C, strain sse1, stronger effect = lower value): 0.982
- normalized growth (S. cerevisiae deletion strains, locus YPL240C, strain hsp82, stronger effect = lower value): 0.994
- normalized growth (S. cerevisiae deletion strains, locus YPL241C, strain CIN2, stronger effect = lower value): 0.994
- normalized growth (S. cerevisiae deletion strains, locus YPL256C, strain CLN2, stronger effect = lower value): 1.1
- normalized growth (S. cerevisiae deletion strains, locus YPR119W, strain clb2, stronger effect = lower value): 0.994
- normalized growth (S. cerevisiae deletion strains, locus YPR141C, strain kar3, stronger effect = lower value): 1.01
- normalized growth (S. cerevisiae deletion strains, locus YPR163C, strain tif3, stronger effect = lower value): 1
- normalized growth (S. cerevisiae deletion strains, locus YPR167C, strain met16, stronger effect = lower value): 1
- normalized growth (S. cerevisiae deletion strains, strain wtn01, stronger effect = lower value): 0.996
- normalized growth (S. cerevisiae strains, strain wild type, stronger effect = lower value): 0.972
